Screening results from PubChem.
USP8 block: inhibitors of human USP8 deubiquitinase | P40818 | purified USP8, Ub-rhodamine cleavage fluorescence, 30 min | inhibition, % at 20 µM | actives 4.2% (n = 47,000)
Target sequence (P40818 whole entry, looked up): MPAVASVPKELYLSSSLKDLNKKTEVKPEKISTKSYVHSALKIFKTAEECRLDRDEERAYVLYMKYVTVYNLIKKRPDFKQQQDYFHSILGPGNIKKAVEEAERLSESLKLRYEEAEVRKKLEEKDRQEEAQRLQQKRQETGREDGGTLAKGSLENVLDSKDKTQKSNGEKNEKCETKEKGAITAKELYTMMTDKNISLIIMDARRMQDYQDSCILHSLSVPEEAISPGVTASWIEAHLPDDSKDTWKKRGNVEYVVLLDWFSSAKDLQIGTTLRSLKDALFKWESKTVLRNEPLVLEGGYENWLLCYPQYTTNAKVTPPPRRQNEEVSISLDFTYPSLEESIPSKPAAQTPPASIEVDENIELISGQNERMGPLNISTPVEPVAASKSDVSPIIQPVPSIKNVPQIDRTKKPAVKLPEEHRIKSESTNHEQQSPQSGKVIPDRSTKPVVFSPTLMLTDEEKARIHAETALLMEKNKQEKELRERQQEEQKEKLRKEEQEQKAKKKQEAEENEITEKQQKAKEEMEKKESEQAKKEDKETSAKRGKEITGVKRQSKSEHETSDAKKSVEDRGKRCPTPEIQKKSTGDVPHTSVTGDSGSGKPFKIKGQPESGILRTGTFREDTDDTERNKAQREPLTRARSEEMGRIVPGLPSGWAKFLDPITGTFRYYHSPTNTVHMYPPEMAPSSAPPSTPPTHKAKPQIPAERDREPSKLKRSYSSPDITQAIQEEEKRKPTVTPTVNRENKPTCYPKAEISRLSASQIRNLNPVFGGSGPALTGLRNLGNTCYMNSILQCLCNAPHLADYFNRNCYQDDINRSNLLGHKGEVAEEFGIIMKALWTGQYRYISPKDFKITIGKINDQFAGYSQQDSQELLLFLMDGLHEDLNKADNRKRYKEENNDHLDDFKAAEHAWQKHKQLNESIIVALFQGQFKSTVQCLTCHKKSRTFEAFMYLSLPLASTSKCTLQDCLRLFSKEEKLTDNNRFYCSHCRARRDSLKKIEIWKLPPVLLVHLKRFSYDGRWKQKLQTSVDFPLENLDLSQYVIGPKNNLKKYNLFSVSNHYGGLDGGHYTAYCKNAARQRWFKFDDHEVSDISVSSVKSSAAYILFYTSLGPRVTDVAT
UCHL1 block: human UCHL1 deubiquitinase inhibition; purified UCHL1, Ub-rhodamine cleavage fluorescence; inhibition, % at 20 µM; actives 0.2% (n = 47,000)
USP10 inh: human USP10 deubiquitinase inhibition | purified USP10, Ub-rhodamine fluorescence, 60 min | inhibition, % at 20 µM | actives 1.1% (n = 47,000)
USP7 inh: inhibitors of human USP7 deubiquitinase; purified USP7, Ub-rhodamine cleavage fluorescence; inhibition, % at 20 µM; Q93009; actives 0.3% (n = 47,000)
Numbers stand for hits; - = inactive. A selection: hits, their analogues and other compounds. The true share with any hit is near 4.6%. Rule as the data show it: active = inhibition above about 30%; inactive = the rest.

SMILES	USP8 block	UCHL1 block	USP10 inh	USP7 inh
Cc1nc2ccc(C(=O)Nc3cc(Cl)cc4cccnc34)cc2nc1C	87	-	-	-
CCOC(=O)c1cnc(Nc2ccccc2OC)c2ccccc12	-	-	-	-
COc1ccc(N2CCN(Cc3cc(=O)oc4cc(OC)ccc34)CC2)cc1	-	-	-	-
CC(=O)c1cc(-c2ccc(F)cc2)n(CC(=O)Nc2cccc(C)c2C)c1C	41	-	35	-
Cc1ccc2c(NCc3ccc4c(c3)OCO4)c(-c3nc(C)no3)cnc2n1	61	-	-	-
COc1ccc(-c2c(C)c(C(=O)c3ccco3)n3ccc4cc(OC)c(OC)cc4c23)cc1OC	68	-	-	-
CC(=O)c1ccccc1NC(=O)COc1ccc(-c2ccc(C#N)cc2)cc1	-	-	-	-
CCOC(=O)C1CCN(C(=O)CCC(=O)Nc2ccc3nc(N4CCN(CC)CC4)cc(C)c3c2)CC1	-	-	-	-
COc1ccc(NC(=O)NC2(c3nc(C)no3)CCCCC2)c(C)c1	-	-	-	-
Cc1cc(N2CCN(c3ncccn3)CC2)nc2ccc(NC(=O)c3ccncc3)cc12	-	-	-	-
O=C(Cn1c(CNC(=O)c2ccccc2)nc2ccccc21)Nc1ccc(F)cc1	72	-	44	-
Cc1nc2c(c(=O)c3ccccc3n2C)c(=O)n1Cc1ccco1	-	-	-	-
Cn1c2ccccc2c(=O)c2c(=O)n(Cc3ccco3)c(C3CCCCC3)nc21	30	-	-	-
Cc1ccc(-n2c(=O)c3ccc(C(=O)NCc4ccco4)cc3n(CC(=O)NCCC3=CCCCC3)c2=O)cc1	43	-	45	-
Cc1cccc(N2CCn3c2nc2c3c(=O)n(CCN3CCCCC3)c(=O)n2C)c1C	-	-	-	-
COc1ccc(-c2nn(-c3ccccc3)c3[nH]c(=O)c(CNC4CCCC4)cc23)cc1	-	-	-	-
COc1cccc(-n2cnc3cc(C(=O)NCc4ccncc4)ccc3c2=O)c1	58	-	-	-
CCOc1ccc(NC(=O)CSCc2nc(-c3ccc(OC)c(OC)c3)no2)cc1	34	-	-	-
O=C(NCCCN1CCOCC1)c1cc2occc2n1Cc1ccccc1	-	-	-	-
O=C1NC[C@@H](CCC(=O)N2CCCC2)N2C[C@@H](NCc3ccccc3)C[C@@H]12	-	-	-	30
Cn1c(=O)c2c(-c3ccccc3)n(-c3ccc4c(c3)OCCO4)cc2n(C)c1=O	74	-	-	-
Cc1ccc(Cn2cc(S(=O)(=O)N3CCOCC3)ccc2=O)cc1	-	-	-	-
COc1ccccc1Nc1ncc(C(=O)NCc2ccc3c(c2)OCO3)c2ccccc12	63	-	-	-
Cc1cccc(C(=O)N2CCc3cc(-c4nc(NC(=O)C5(c6ccc(Cl)cc6)CCC5)sc4C)ccc32)c1	33	-	-	-
Cc1nn(-c2ccccc2)c2[nH]c(=O)c(CNCc3ccco3)cc12	-	-	-	-
SMILES	USP8 block	UCHL1 block	USP10 inh	USP7 inh
O=C(Nc1cccc(Cl)c1)NC1CC(=O)N(C2CC2)C1 (stereo not given)	-	-	-	-
Cc1c(Cl)cccc1NC(=O)C1CCCN(c2nnc(-n3cccc3)s2)C1 (stereo not given)	60	-	-	-
O=C(NCc1ccccc1Cl)C1CCN(c2ccc(-c3ccccc3)nn2)CC1	47	-	30	-
CCN(CC)S(=O)(=O)c1ccc2oc(N3CCOCC3)nc2c1	68	-	-	-
CC(C)N1CCc2c(sc(NC(=O)CSc3ccccc3)c2C(N)=O)C1	-	-	-	-
O=C(CN1CCC(c2nc(-c3ccncc3)no2)CC1)Nc1ccccc1Cl	-	-	-	-
O=c1[nH]c2c(cc1CNCc1cccnc1)c(-c1cccc(F)c1)nn2-c1ccccc1	68	-	-	-
Cc1n[nH]c(C)c1CC(=O)NCc1nnc(-c2nccc3ccccc23)o1	33	-	-	-
CNc1nc(C2CCN(C(=O)C3(c4cccc(C)c4)CCOCC3)C2)nc2c1CN(C)CC2 (stereo not given)	-	-	-	-
CC(C)N1CCN(Cc2nc(-c3ccc(N4CCCCC4)nc3)no2)CC1	-	-	-	-
CCOc1ccc2nc(NC(=O)C3CCN(S(=O)(=O)c4ccc5c(c4)CC(C)N5C(C)=O)CC3)sc2c1 (stereo not given)	-	-	-	-
O=C(COc1ccccc1-c1nnc(-c2ccccc2)o1)NCc1ccc(F)cc1	56	-	-	-
Cc1ccccc1NC(=O)Nc1ccccc1OCc1cc(=O)n2cccc(C)c2n1	46	-	40	-
Cc1c(F)cccc1NC(=O)C1CCCN(c2nnc3ccccn23)C1 (stereo not given)	-	-	-	-
Cc1cc(C)cc(NC(=O)Nc2ccccc2OCc2cc(=O)n3c(ncn3C(C)C)n2)c1	50	-	40	-
Cc1nc(Nc2ccc(Oc3ccccc3)cc2)cc(-c2ccncc2)n1	-	-	-	-
COc1ccccc1Nc1ncc(C(=O)NCc2ccc(F)cc2)c2ccccc12	71	-	-	-
CC1(C)CC(=O)C2=C(C1)Nc1ccccc1NC2c1cn(Cc2ccccc2)c2ccccc12 (stereo not given)	-	-	-	-
CCOC(=O)c1cnc2ccc(OCC)cc2c1Nc1cccc(C)c1C	-	-	-	-
COc1cc(Cl)cc(CNC(C)C(=O)O)c1O (stereo not given)	66	-	-	-
O=C(COc1ccccc1-c1nnc(-c2ccccc2)o1)NCc1ccco1	84	-	-	-
CCOC(=O)C1CCCN(C(=O)C(=O)c2cn(CC(=O)N3CCCCC3)c3ccccc23)C1 (stereo not given)	80	-	-	-
O=C(CCC1=NS(=O)(=O)c2ccccc2N1)NCc1ccccc1Cl	-	-	-	-
c1csc(-c2nc(Nc3ccc4c(c3)CCC4)c3ccccc3n2)c1	57	-	-	-
COc1cc(Cl)ccc1Nc1ncc(C(=O)Nc2ccc3c(c2)OCO3)c2ccccc12	39	-	-	-
SMILES	USP8 block	UCHL1 block	USP10 inh	USP7 inh
COc1ccc(-c2nonc2NC(=O)Cc2ccccc2)cc1	-	-	-	-
Cc1nn(-c2ccccc2)c2[nH]c(=O)c(CNCc3ccc(F)cc3)cc12	56	-	-	-
c1ccc(-c2cc(-c3csc(-c4ccc5c(c4)OCCO5)n3)on2)cc1	-	-	-	-
Cc1ccc(C2CC(c3ccccc3O)=Nc3ccccc3S2)cc1 (stereo not given)	-	-	-	-
Cc1cc(N2CC3(CCCCC3)OC2=O)nc(C2CCN(S(C)(=O)=O)CC2)n1	31	-	-	-
CC(C)(C)c1ccc(C2CC(=O)C3=C(C2)Nc2ccccc2N(C(=O)CCC(=O)O)C3c2cccc([N+](=O)[O-])c2)cc1 (stereo not given)	-	-	33	-
COC(=O)c1ccccc1NC(=O)C1CCCN(c2nnc(-n3cccc3)s2)C1 (stereo not given)	40	-	-	-
O=c1c2cnc(N3CCCCC3)nc2ccn1Cc1ccc2c(c1)OCO2	42	-	-	-
